Results taken from PubChem BioAssay (NCATS).
Results filed as inconclusive are left out. Active and inactive are the calls of the source. Unless noted, calls come from the whole dose curve; as a rule, active = well fitted curve in the direction sought with a large enough effect; inconclusive = small, poorly fitted or top-dose-only effect, or another doubt; inactive = no such curve, though single readings can be large; an effect the other way counts as inactive or inconclusive. Bridge positions count the residues as written; N and C are the ends. Square brackets hold non-standard residues; d marks the D form. Peptide text beside a SMILES is read from it. * marks the point of attachment. Ileψ(thiazoline)Cys = CC[C@H](C)[C@H](N)C1=N[C@H](C(=O)*)CS1; d(aIle) = CC[C@H](C)[C@@H](N)C(=O)O; dOrn = NCCC[C@@H](N)C(=O)O

Assays:
[1] = NFAT Signaling Pathway (AID 444; active = well fitted curve in either direction with a large enough effect, not every such curve was filed as active;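 note: carbachol stimulus at about its EC50 of 1 µM final; % is set by controls: 0 for no effect and ±100 for the full control effect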); details: Jurkat NFAT-bla M1, carbachol, beta-lactamase ratio, 5 h; at 17.2 µM (top of the series) unless noted
How it was run: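 Read-out: CCF4 FRET ratio (460 nm/530 nm) after 1 h RT dye loading, used for %activity and AC50 from titration series. Cells: Jurkat NFAT-β-lactamase/M1 line, treated with compound plus 1 uM carbachol for 5 h, 37 °C.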

[2] = Stat Signaling Pathway (AID 446; active = well fitted curve in either direction with a large enough effect, not every such curve was filed as active;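 note: ME-180 cervical cancer cells given 40 pM IL-6 alongside compound; SIE-controlled beta-lactamase reporter measured as 460/530 nm FRET emission ratio; % is set by controls: 0 for no effect and ±100 for the full control effect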)
How it was run: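 FRET read-out (405 nm excitation, 460/530 nm emission) of a beta-lactamase reporter under a STAT-inducible element in ME-180 cervical carcinoma cells. Cells with compound receive 40 pM IL-6 for 5 h. Values are normalised to AC90 stimulation and AC90 JAK-inhibitor controls.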

[3] = target: Glucocorticoid receptor (Homo sapiens) (UniProt P04150); test: GR-GFP Redistribution (AID 450;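 active = compounds whose dose series gives a full or clear partial fitted curve of increased nuclear translocation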; note: potency is the fitted concentration of half-maximal effect); details: U2OS GR-GFP nuclear translocation, laser cytometry, 2 h
Glucocorticoid receptor (Homo sapiens), sequence (P04150 whole entry, looked up, the tested form may be a part): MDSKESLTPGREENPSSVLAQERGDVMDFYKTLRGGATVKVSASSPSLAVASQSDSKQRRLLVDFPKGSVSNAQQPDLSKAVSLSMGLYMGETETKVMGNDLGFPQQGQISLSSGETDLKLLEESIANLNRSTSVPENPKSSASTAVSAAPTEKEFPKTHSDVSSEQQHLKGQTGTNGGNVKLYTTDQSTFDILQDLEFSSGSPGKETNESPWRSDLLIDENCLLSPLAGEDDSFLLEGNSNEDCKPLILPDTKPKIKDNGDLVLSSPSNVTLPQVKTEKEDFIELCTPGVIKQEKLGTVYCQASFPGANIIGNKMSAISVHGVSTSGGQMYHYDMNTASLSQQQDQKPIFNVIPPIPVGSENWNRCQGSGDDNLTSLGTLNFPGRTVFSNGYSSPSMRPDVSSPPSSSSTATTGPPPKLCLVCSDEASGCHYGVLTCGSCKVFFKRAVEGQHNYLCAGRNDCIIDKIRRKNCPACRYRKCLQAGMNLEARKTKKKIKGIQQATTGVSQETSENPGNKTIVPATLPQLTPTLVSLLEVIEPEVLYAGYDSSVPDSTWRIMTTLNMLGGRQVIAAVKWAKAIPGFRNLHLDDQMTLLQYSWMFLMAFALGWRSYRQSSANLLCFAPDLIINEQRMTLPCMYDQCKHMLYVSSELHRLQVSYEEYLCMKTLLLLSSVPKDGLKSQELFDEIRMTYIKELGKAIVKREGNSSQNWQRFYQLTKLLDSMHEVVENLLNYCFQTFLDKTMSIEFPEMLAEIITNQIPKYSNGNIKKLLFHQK

[4] = target: Glucocorticoid receptor (Homo sapiens) (UniProt P04150); test: GR-EFC Redistribution (AID 451; calls by dose curve; note: potency is the fitted concentration of half-maximal effect); details: CHO-K1 GR-EFC translocation, beta-gal luminescence, 2 h
How it was run: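 Translocation of GR-ED fusion to nuclear EA restores b-gal, read by luminescence after 1 h room-temperature detection. Engineered CHO-K1 biosensor cells, 1,000/well, exposed 2 h at 37 C to titrations up to 46 uM final.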

[5] = target: Mitogen-activated protein kinase 10 (Mus musculus) (UniProt Q61831); test: JNK3 AlphaScreen Assay (AID 530; active = well fitted curve in either direction with a large enough effect, not every such curve was filed as active;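 note: kinase came from lysate of stimulated human HepG2 cells; signal reports phosphorylation of biotinylated GST-cJun 1-79 at Ser73 with 10 µM ATP; % is set by controls: 0 for no effect and ±100 for the full control effect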)
How it was run: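 qHTS titrations with 15 min compound pre-incubation before adding ATP (10 uM final). Read-out: AlphaScreen of Ser73-phosphorylated biotin-GST-cJun using HepG2 lysate JNK3 activated by IL-1β and TNFα.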

[6] = target: 3',5'-cyclic-AMP phosphodiesterase 4B (Homo sapiens) (UniProt Q07343); test: qHTS Assay for Inhibitors of PDE-IV (AID 607; active = well fitted activation curve with a large enough effect in the main read-out, with a control signal flat, not every such curve was filed as active; note: % of control where 0% means no effect)
3',5'-cyclic-AMP phosphodiesterase 4B (Homo sapiens), sequence (Q07343 whole entry, looked up): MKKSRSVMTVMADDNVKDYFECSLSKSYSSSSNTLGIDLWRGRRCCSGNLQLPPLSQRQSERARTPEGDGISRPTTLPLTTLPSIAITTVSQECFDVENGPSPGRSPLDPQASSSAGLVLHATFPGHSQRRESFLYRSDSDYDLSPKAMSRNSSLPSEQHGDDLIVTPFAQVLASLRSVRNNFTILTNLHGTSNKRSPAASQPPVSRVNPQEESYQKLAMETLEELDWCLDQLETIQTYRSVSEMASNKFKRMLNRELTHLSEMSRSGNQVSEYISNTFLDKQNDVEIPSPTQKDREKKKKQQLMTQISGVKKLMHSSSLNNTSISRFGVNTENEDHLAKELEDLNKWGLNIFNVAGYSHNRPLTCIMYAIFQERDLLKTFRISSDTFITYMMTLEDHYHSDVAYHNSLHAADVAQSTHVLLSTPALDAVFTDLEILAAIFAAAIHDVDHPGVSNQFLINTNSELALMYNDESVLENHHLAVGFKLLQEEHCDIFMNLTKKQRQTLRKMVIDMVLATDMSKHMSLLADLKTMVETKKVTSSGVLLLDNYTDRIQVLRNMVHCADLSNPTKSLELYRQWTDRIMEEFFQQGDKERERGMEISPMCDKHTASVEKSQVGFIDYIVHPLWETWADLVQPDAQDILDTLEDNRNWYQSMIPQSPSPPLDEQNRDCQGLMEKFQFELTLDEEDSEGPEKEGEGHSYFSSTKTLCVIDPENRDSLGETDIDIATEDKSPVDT
How it was run: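 Cell-based read-out of cAMP via a modified cyclic nucleotide-gated channel and membrane potential dye (535/590 nm) in HEK293 cells expressing PDE4 endogenously. Compounds tested up to 22.9 uM final; 100 uM RO 20-1724 reference.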

[7] = qHTS Assay for Lipid Storage Modulators (AID 1519; calls by dose curve); details: Drosophila S3 cells, BODIPY lipid droplet/cell ratio, laser cytometry, cells loaded with oleic acid; for activity change, negative = inhibition: at 25.7 µM (top of the series)
How it was run: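 Cells seeded at 5,000 per well were treated with compounds over a concentration series and loaded with oleic acid (400 uM, as added). Lipid droplet fluorescence (488 nm excitation, 500-530 nm channel) was read by laser-scanning cytometry and normalized to 20 uM Triacsin C.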

[8] = target: ATP-dependent 6-phosphofructokinase (Trypanosoma brucei brucei) (UniProt O15648); test: qHTS Assay to Find Inhibitors of T. brucei phosphofructokinase: hit validation (AID 492961);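 note: luminescence reports ADP formed as PFK phosphorylates fructose-6-phosphate with ATP; % is set by controls: 0 for no effect and ±100 for the full control effect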
ATP-dependent 6-phosphofructokinase (Trypanosoma brucei brucei), sequence (O15648 whole entry, looked up): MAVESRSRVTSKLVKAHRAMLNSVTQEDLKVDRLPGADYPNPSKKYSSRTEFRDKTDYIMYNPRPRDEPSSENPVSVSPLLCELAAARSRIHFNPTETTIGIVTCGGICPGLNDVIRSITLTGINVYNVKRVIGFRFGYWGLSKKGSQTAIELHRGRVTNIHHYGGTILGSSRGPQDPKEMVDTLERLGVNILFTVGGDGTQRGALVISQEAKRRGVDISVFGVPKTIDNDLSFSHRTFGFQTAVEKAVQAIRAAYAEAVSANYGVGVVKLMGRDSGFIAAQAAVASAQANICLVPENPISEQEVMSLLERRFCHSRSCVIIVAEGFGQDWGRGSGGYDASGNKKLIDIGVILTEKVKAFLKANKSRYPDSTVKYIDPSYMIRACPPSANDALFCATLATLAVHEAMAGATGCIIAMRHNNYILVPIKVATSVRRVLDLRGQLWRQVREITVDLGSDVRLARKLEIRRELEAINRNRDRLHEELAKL
How it was run: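 In this biochemical qHTS validation, titrated compounds were tested against 1.25 nM PFK with 0.1 mM ATP and 0.5 mM F6P. Percent activity came from controls lacking or containing enzyme.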

[9] = target: Ubiquitin carboxyl-terminal hydrolase 1 (Homo sapiens) (UniProt O94782); test: Inhibitors of USP1/UAF1: Pilot qHTS (AID 504865);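 note: rhodamine fluorescence freed from ubiquitin-rhodamine substrate followed over time; top concentration of the series differs between compounds; % is set by controls: 0 for no effect and ±100 for the full control effect; nearly all actives have a fitted effect of over 35% in size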
Ubiquitin carboxyl-terminal hydrolase 1 (Homo sapiens), sequence (O94782 whole entry, looked up): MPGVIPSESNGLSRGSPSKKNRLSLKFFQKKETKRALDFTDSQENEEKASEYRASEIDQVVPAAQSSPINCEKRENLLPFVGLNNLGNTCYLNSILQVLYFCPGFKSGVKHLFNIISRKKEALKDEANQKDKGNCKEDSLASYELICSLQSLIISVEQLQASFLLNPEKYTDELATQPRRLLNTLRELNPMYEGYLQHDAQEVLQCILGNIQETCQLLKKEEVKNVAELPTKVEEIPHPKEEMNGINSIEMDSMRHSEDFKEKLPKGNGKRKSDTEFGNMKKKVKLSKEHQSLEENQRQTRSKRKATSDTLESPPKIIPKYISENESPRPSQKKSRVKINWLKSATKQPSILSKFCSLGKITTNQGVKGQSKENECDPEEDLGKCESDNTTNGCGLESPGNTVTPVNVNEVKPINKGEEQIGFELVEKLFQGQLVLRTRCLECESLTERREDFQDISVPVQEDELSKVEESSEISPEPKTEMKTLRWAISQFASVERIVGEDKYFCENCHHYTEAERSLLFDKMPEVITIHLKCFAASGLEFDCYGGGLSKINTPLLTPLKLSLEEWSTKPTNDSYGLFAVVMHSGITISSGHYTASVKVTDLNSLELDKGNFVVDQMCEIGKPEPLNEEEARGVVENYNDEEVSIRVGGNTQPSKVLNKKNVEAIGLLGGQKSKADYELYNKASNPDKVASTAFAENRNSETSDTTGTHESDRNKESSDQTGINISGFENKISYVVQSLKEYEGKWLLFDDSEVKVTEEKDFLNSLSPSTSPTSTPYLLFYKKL
How it was run: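 Deubiquitinase activity followed as kinetic rhodamine fluorescence release from 150 nM Ub-Rho. 1 nM USP1/UAF1 with compound, after 15 min room-temperature preincubation, in HEPES pH 7.8 buffer containing TCEP, EDTA, BSA and Tween-20.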

[10] = target: Luciferin 4-monooxygenase (Photinus pyralis) (UniProt P08659); test: Biochemical firefly luciferase enzyme assay for NPC (AID 624030);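 note: purified P. pyralis luciferase at 10 nM with luciferin and ATP substrate; 0% = DMSO and -100% = full luciferase inhibition by PTC124 control; nearly all actives have a fitted effect of over 70% in size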
Luciferin 4-monooxygenase (Photinus pyralis), sequence (P08659 whole entry, looked up): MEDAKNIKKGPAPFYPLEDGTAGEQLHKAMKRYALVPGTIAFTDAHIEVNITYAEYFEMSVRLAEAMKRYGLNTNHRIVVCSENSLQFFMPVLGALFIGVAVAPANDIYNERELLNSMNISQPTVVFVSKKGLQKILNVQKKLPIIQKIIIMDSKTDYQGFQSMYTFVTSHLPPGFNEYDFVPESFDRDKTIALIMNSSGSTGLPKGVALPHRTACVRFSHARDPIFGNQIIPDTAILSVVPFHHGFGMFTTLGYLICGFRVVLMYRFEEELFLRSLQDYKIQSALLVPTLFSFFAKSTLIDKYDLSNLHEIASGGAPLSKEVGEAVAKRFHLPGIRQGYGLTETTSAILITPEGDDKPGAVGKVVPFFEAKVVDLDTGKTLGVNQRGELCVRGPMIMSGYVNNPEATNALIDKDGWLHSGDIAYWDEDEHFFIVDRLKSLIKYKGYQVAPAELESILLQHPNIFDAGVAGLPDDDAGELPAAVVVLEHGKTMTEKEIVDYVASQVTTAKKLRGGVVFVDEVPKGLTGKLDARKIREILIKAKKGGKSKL
How it was run: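 Direct inhibition of firefly luciferase enzyme (10 nM final, 50 mM Tris Acetate) assessed by luminescence within 5 minutes. Percent activity scaled between DMSO and PTC124 positive control, with concentration-effect curves classified by fit quality and response.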

[11] = qHTS profiling for inhibitors of Plasmodium falciparum proliferation (AID 504749); note: nearly all actives have a fitted effect of over 60% in size; note: potency is the fitted concentration of half-maximal effect;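 for activity, negative = inhibition: 0% = DMSO vehicle and full inhibition = artemisinin control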; details: P. falciparum in erythrocytes, SYBR Green DNA, 72 h, at 12.8 µM (top of the series)
How it was run: (§1)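 SYBR Green fluorescence of parasite DNA, read after lysis and overnight dark incubation, measured growth over 72 h in erythrocyte culture at 0.3% parasitemia and 2.5% hematocrit. Data normalised to DMSO and 0.29 uM artemisinin, with plate-drift correction.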

C2A = test: as above; details: P. falciparum in erythrocytes, SYBR Green DNA, 72 h; series mostly up to 12.8 µM
How it was run: as §1

CP238 = test: as above; details: P. falciparum in erythrocytes, SYBR Green DNA, 72 h; series mostly up to 12.8 µM
How it was run: as §1

CP252 = test: as above; details: P. falciparum in erythrocytes, SYBR Green DNA, 72 h; series mostly up to 12.8 µM
How it was run: as §1

DIV14 = test: as above; details: P. falciparum in erythrocytes, SYBR Green DNA, 72 h; series mostly up to 12.8 µM
How it was run: as §1

JCK = test: as above; details: P. falciparum in erythrocytes, SYBR Green DNA, 72 h; series mostly up to 12.8 µM
How it was run: as §1

N140 = test: as above; details: P. falciparum in erythrocytes, SYBR Green DNA, 72 h; series mostly up to 12.8 µM
How it was run: as §1

SC27B = test: as above; details: P. falciparum in erythrocytes, SYBR Green DNA, 72 h; series mostly up to 12.8 µM
How it was run: as §1

W2 = test: as above; details: P. falciparum in erythrocytes, SYBR Green DNA, 72 h; series mostly up to 12.8 µM
How it was run: as §1

[12] = AP1 Signaling Pathway (AID 357; active = well fitted curve in either direction with a large enough effect, not every such curve was filed as active)
How it was run: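 Beta-lactamase reporter under AP-1 response element, ME-180 background. Stimulus: EC50 EGF. Compound exposure 5 h, 37 °C. Detection: CCF4, 2.5 h RT, 460/530 nm. Values: AC50 from titration.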

[13] = measured here: cell count channel max response
[14] = measured here: lipid channel max response

CC(=O)OCC(=O)[C@@]1(O)CC[C@@H]2[C@H]3CCC4=CC(=O)C=C[C@]4(C)[C@]3(F)[C@@H](O)C[C@@]21C
15.5%: max response [7, 13]
inactive: activity change, negative = inhibition [1] -2.98% | outcome [2] | Potency [5] | outcome [6] | activity change, negative = inhibition [7] 0.563% | outcome [8] | Potency [9] | Potency [10] | activity, negative = inhibition ([11]; parasite line A) -3.89% | activity, negative = inhibition ([11]; parasite line B) 16% | Potency (C2A) | Potency (CP238) | Potency (CP252) | Potency (DIV14) | Potency (JCK) | Potency (N140) | Potency (SC27B) | Potency (W2)
-0.686%: max response [7, 14]
active: Potency [3] 0.00326 µM | Potency [4] 0.035 µM

CO[C@@H]1C=CO[C@]2(C)Oc3c(C)c(O)c4c(O)c(c(C=NN5CCN(C)CC5)c(O)c4c3C2=O)NC(=O)C(C)=CC=C[C@H](C)[C@H](O)[C@H](C)[C@H](O)[C@H](C)[C@H](OC(C)=O)[C@H]1C
inactive: outcome [12] | activity change, negative = inhibition [1] -8.69% | outcome [2] | Potency [5] | outcome [6] | activity change, negative = inhibition [7] -0.87%
-4.36%: max response [7, 13]
-4.23%: max response [7, 14]

CC(C)(C)NC[C@H](O)COc1cccc2c1CCC(=O)N2
-2.13%: max response [7, 13]
inactive: activity change, negative = inhibition [1] -6.75% | outcome [2] | Potency [3] > 20.6 µM | Potency [4] > 20.6 µM | outcome [6] | activity change, negative = inhibition [7] -0.554% | outcome [8] | Potency [9] | Potency [10] | activity, negative = inhibition ([11]; parasite line A) 7.75% | activity, negative = inhibition ([11]; parasite line B) -1.3% | Potency (C2A) | Potency (CP238) | Potency (CP252) | Potency (DIV14) | Potency (N140) | Potency (SC27B) | Potency (W2)
active: Potency (JCK) 8.91 µM
-1.05%: max response [7, 14]

CC[C@H](C)[C@H](N)C1=N[C@H](C(=O)N[C@@H](CC(C)C)C(=O)N[C@@H](CCC(=O)O)C(=O)N[C@@H](C(=O)N[C@H]2CCCCNC(=O)[C@@H](CC(N)=O)NC(=O)[C@@H](CC(=O)O)NC(=O)[C@@H](Cc3cnc[nH]3)NC(=O)[C@@H](Cc3ccccc3)NC(=O)[C@@H]([C@@H](C)CC)NC(=O)[C@@H](CCCN)NC2=O)[C@@H](C)CC)CS1 ({Ileψ(thiazoline)Cys}-LE[d(aIle)]K[dOrn][d(aIle)][dF][dH][dD][dN]; lactam 4-C)
-6.25%: max response [7, 13]
inactive: outcome [12] | activity change, negative = inhibition [1] 1.53% | outcome [2] | Potency [5] | outcome [6] | activity change, negative = inhibition [7] -0.807% | Potency [9] | Potency [10] | activity, negative = inhibition ([11]; parasite line A) 0.552% | activity, negative = inhibition ([11]; parasite line B) 7.07% | Potency (C2A) | Potency (CP238) | Potency (CP252) | Potency (DIV14) | Potency (JCK) | Potency (N140) | Potency (W2)
-6.65%: max response [7, 14]
